# Assay results as given in PubChem BioAssay (NCATS).
# Where “and” joins values, the source holds several entries; their conditions need not be identical. Equal values may be shown once. Results filed as inconclusive are left out. A number with no mark means an inactive call. Calls of active or inactive are those of the source. Calls come from the whole dose curve; as a rule, active = well fitted inhibition curve with a large enough effect; inconclusive = small, poorly fitted or top-dose-only effect; inactive = flat fitted curve, though single readings scatter.
# Test system: NIH3T3
# Test: Cytotoxic Profiling of Annotated Libraries Using Quantitative High-Throughput Screening (AID 1296008); note: nearly all actives have a fitted effect of over 60% in size
# Settings: Five cell lines viability, CellTiter-Glo ATP luminescence, 48-72 h; max response: active compounds read low
# In short: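 Cytotoxicity was measured as CellTiter-Glo ATP luminescence, read after 10 min at room temperature. Compound treatment of the cells lasted 48 or 72 hr at 37 degrees Celsius in a qHTS format.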
# % is set by controls: 0 for no effect and ±100 for the full control effect; potency is the fitted concentration of half-maximal effect.
SMILES,Potency,max response,outcome
CNC(=O)c1ccc(Nc2cc(Nc3ccccc3S(=O)(=O)C(C)C)c3cc[nH]c3n2)nc1,2.35 µM (active),,
Cc1cnc(NC(=O)Nc2cc(Br)c(C)cc2OC[C@@H]2CNCCO2)cn1,4.18 µM (active),,
c1cc(CN2CCCNCCNCCCNCC2)ccc1CN1CCCNCCNCCCNCC1,,-1.27%,
N#CNC(=NCCCCCCOc1ccc(Cl)cc1)Nc1ccncc1,0.296 µM (active),,
COc1ccc(Nc2nccc(NCCO)n2)cc1,,1.01%,
C[C@@H]1[C@H](C)CC[C@]2(C(=O)O)CC[C@]3(C)C(=CC[C@@H]4[C@@]5(C)C[C@@H](O)[C@H](O)[C@@](C)(CO)[C@H]5CC[C@]43C)[C@@H]12,,,inactive
CC(C)(N)c1ccc(-c2nc3ccccc3nc2-c2ccccc2)cc1,25.9 µM (active),,
C=CC1=C(C(=O)O)N2C(=O)[C@@H](NC(=O)C(=NO)c3csc(N)n3)[C@H]2SC1,,,inactive
COc1cc(C(C)C)c(Oc2cnc(NC(CO)CO)nc2N)cc1I,,1.73%,
CC(=O)[C@]1(O)Cc2c(O)c3c(c(O)c2[C@@H](O[C@H]2C[C@H](N)[C@@H](O)[C@H](C)O2)C1)C(=O)c1ccccc1C3=O,0.264 µM (active),,
CCOC(=O)N1CCN([N+]([O-])=NOc2ccc([N+](=O)[O-])cc2[N+](=O)[O-])CC1,9.35 µM (active),,
O=C1c2c(O)cccc2[C@@H]([C@@H]2O[C@H](CO)[C@@H](O)[C@H](O)[C@H]2O)c2cc(CO)cc(O)c21,,4.49%,
COc1cccc2c1C(=O)c1c(O)c3c(c(O)c1C2=O)C[C@@](O)(C(=O)CO)C[C@@H]3O[C@H]1C[C@H](N)[C@@H](O)[C@H](C)O1,0.235 µM (active),,
CC(=O)OC[C@@H]1O[C@@H](n2ccc(=O)[nH]c2=O)[C@H](OC(C)=O)[C@H]1OC(C)=O,,-12.5%,
O=C(C=Cc1ccc(CN(CCO)CCc2c[nH]c3ccccc23)cc1)NO,1.05 µM (active),,
COc1ccnc2[nH]cc(C(=O)C(=O)N3CCN(C(=O)c4ccccc4)C[C@@H]3C)c12,,-11.5%,
C#C[C@]1(O)CC[C@@H]2[C@@H]3CCC4=CC(=O)CC[C@@H]4[C@H]3CC[C@@]21CC,,-8.04%,
O=C(CN1C(=O)C2(CCCC2)NC[C@H]1c1cc(F)cc(F)c1)Nc1ccc2c(c1)C[C@@]1(C2)C(=O)Nc2ncccc21,,-4.62%,
CCCCOc1ccc(C(=O)Nc2ccc(F)cc2F)cc1,,-3.26%,inactive
Nc1ccc(C(=O)Nc2cccc(-c3nc(N4CCOCC4)c4oc5ncccc5c4n3)c2)cn1,2.31 µM (active),,
CCC[C@H]1C[C@H](C(=O)N[C@@H]([C@@H]2O[C@@H](SC)[C@@H](O)[C@@H](O)[C@@H]2O)[C@H](C)Cl)N(C)C1,,-6.56%,
FC(F)c1nc2ccccc2n1-c1nc(N2CCOCC2)nc(N2CCOCC2)n1,662 nM (active) and 1.64 µM (active),,
C[C@@H](Oc1ccc2[nH]nc(C=Cc3cnn(CCO)c3)c2c1)c1c(Cl)cncc1Cl,3.72 µM (active),,
Cc1onc(-c2ccccc2)c1C(=O)N[C@@H]1C(=O)N2[C@@H](C(=O)O)C(C)(C)S[C@@H]12,,-2.28%,
